Lassa entry inh: blocks Lassa virus binding to or entry into cells; Lassa virus pseudotype entry inhibition, cell reporter; Potency, µM (doses to about 37.9 µM), usual class: inhibitors; hit rate 1.2% among 300,000; calls by dose curve; tested in HEK293 cells; note: nearly all actives have a fitted effect of over 50% in size
HCV inhibitor: blocks hepatitis C virus. Huh7.5.1 HCVcc-Cre infection, luciferase reporter, 44 h. Potency, µM (top dose mostly 41.8 µM), most hits filed as inhibitors. hit rate 3.4% among 340,000. AID 651820; active = well fitted inhibition curve with a large enough effect; inconclusive = small, poorly fitted or top-dose-only effect, or another doubt; inactive = no such curve, though single readings can be large or run the other way
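A cell-based infection assay in which seeded cells (1,000 per well) receive test compound after 4 h, are inoculated with HCVcc-Cre at approximately 0.5 moi, and are incubated 44 h before luminescence detection.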
Marburg entry inh: blocks Marburg virus binding to or entry into cells; hit rate 1.8% among 300,000; Potency, µM (doses to about 37.8 µM), actives largely listed as inhibitors; Marburg virus pseudotyped entry inhibition, cell reporter; calls by dose curve; tested in HEK293 cells
VACV mCherry inh: vaccinia inhibition (mCherry reporter); Vaccinia virus mCherry reporter infection, fluorescence; Potency, µM (top dose mostly 36.5 µM), hits mostly inhibitors; hit rate 0.63% among 310,000; calls by dose curve; tested in A549 cells; note: nearly all actives have a fitted effect of over 35% in size
VACV Venus inh: vaccinia inhibition (Venus reporter). hit rate 0.46% among 330,000. AID 720580. Potency, µM (top dose mostly 36.5 µM), most hits filed as inhibitors. Vaccinia virus Venus reporter expression, fluorescence; calls by dose curve; tested in A549 cells; note: nearly all actives have a fitted effect of over 30% in size
HCMV antiviral: inhibitors of human cytomegalovirus; HFF cells, HCMV-luciferase reporter, 72 h; stronger effect = lower value; activity change, negative = inhibition, % at 57.5 µM; hit rate 4.5% among 410,000; in the data active = activity change below about -60%; inconclusive = no clear call, values can overlap the other calls; inactive = above about -39%
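Human foreskin fibroblasts infected with luciferase-reporter HCMV at MOI 1 PFU/cell, compounds at two doses. Luciferase measured 72 h post infection; normalized to buffer-only basal and Salinomycin (10uM) controls.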
Of the large screens only hits and unclear results are named; the others gave an inactive call; ! = not confirmed by another sample. A selection: hits, their analogues and other compounds. The true share with any hit is near 7.8%.

c1ccc(-n2ncc3c(NC[C@@H]4CCCO4)ncnc32)cc1	none (no result: Lassa entry inh, HCV inhibitor, VACV mCherry inh, VACV Venus inh, HCMV antiviral)
COC(=O)c1ccc(NC(=O)c2ccccc2OCC(=O)Nc2ccc(Br)cc2)cc1	VACV Venus inh inconclusive (no result: Lassa entry inh, HCV inhibitor, Marburg entry inh, HCMV antiviral)
CCCn1c(=N)n(CC(O)COc2ccc(C)cc2)c2ccccc21 (stereo not given)	Lassa entry inh inconclusive, HCV inhibitor inconclusive, Marburg entry inh inconclusive
Cc1ccc(NC(C(=O)c2ccccc2)c2ccccc2)cc1 (stereo not given)	Lassa entry inh inconclusive, Marburg entry inh inconclusive, VACV mCherry inh inconclusive, HCMV antiviral -100
CCOC(=O)c1ccccc1NC(=O)c1c(O)c2ccccc2n(CC)c1=O	none (no result: VACV mCherry inh)
CCOC(=O)[C@]12Cc3cc(OC)ccc3[C@H]1N(C(C)C)C(=O)c1cc(OC)ccc12	VACV mCherry inh inconclusive, VACV Venus inh inconclusive, HCMV antiviral -100 (no result: Lassa entry inh, HCV inhibitor, Marburg entry inh)
CSCc1nc2scc(-c3ccccc3)c2c(=O)[nH]1	none
COc1ccc(CN(C)Cc2nc3scc(-c4ccccc4)c3c(=O)[nH]2)cc1OC	Marburg entry inh inconclusive, HCMV antiviral -60
CN(Cc1ccccc1)C(=O)c1[nH]cnc1C(=O)Nc1ccc(Br)cc1F	none (no result: Lassa entry inh, HCV inhibitor, Marburg entry inh)
CCCCCCn1c(=O)c(C(=O)Nc2cnccn2)c(O)c2ccccc21	Lassa entry inh inconclusive, HCV inhibitor inconclusive, Marburg entry inh inconclusive
O=C(Cc1ccccc1Cl)NO	none (no result: Lassa entry inh, HCV inhibitor, Marburg entry inh, HCMV antiviral)
Cc1cc2ccccn2c1C(=O)c1ccc(NN)c([N+](=O)[O-])c1	Lassa entry inh inconclusive, Marburg entry inh 8.9µM, VACV mCherry inh 0.89µM, VACV Venus inh inconclusive, HCMV antiviral inconclusive
Clc1ccc2nc(NCc3ccccc3)c3nncn3c2c1	none (no result: HCV inhibitor)
Cc1ccc(-c2nnn(CC(=O)N(CC(=O)NC3CCCC3)c3cnc4ccccc4c3)n2)o1	HCMV antiviral -103
CC1CCCCN1Cc1c(O)ccc2c(=O)c(-c3ccccc3)coc12 (stereo not given)	HCV inhibitor inconclusive, Marburg entry inh inconclusive, HCMV antiviral -69!
CC(C)Cc1nc2oc3c(NCC4CCCO4)ncnc3c2c2c1CCC2 (stereo not given)	HCV inhibitor 14µM, Marburg entry inh inconclusive (no result: VACV mCherry inh, VACV Venus inh)
C[N+]1=CC2=c3c1c(O)c1c(c3=NCC2)C2(C=C(Br)C(=O)C(Br)=C2)CCN1	HCMV antiviral -102 (no result: Lassa entry inh, HCV inhibitor, Marburg entry inh, VACV mCherry inh, VACV Venus inh)
Cc1cc2ccccn2c1C(=O)c1cc([N+](=O)[O-])cc([N+](=O)[O-])c1	HCV inhibitor inconclusive, VACV mCherry inh inconclusive, VACV Venus inh inconclusive, HCMV antiviral inconclusive
CCN(CC)CCn1c(=N)n(CCO)c2ccccc21	none
CCc1cc2c(=O)c(-c3ccc4c(c3)OCCO4)coc2cc1OS(C)(=O)=O	Lassa entry inh inconclusive, HCV inhibitor 11µM, Marburg entry inh 5.6µM, VACV mCherry inh inconclusive, VACV Venus inh inconclusive, HCMV antiviral inconclusive
CCCCCn1c(=O)c(C(=O)Nc2ccccn2)c(O)c2ccccc21	HCV inhibitor inconclusive, HCMV antiviral -98 (no result: Lassa entry inh, Marburg entry inh, VACV mCherry inh, VACV Venus inh)
CCOc1ccccc1N(CC(=O)Nc1cccc(OC)c1)S(=O)(=O)c1ccccc1	Lassa entry inh inconclusive, Marburg entry inh inconclusive, HCMV antiviral -107
CN(C)c1nc(SCc2ccccc2)nc(N2CCOCC2)n1	HCV inhibitor inconclusive (no result: VACV mCherry inh, VACV Venus inh)
CCCCn1c(=O)c(C(=O)Nc2ccccn2)c(O)c2ccccc21	HCMV antiviral -78 (no result: Lassa entry inh, Marburg entry inh, VACV mCherry inh, VACV Venus inh)
CCN=c1sc2ccccc2n1CC(O)COc1ccccc1 (stereo not given)	HCV inhibitor 13µM, HCMV antiviral inconclusive (no result: VACV mCherry inh)
CCOc1ccc(NC(=O)Cn2c(=O)n(CCCCCC(=O)NCc3ccccc3)c(=O)c3sccc32)cc1	none (no result: HCV inhibitor)
CC(C)Cc1nc2oc3c(NCc4cccnc4)ncnc3c2c2c1CCC2	HCV inhibitor inconclusive, Marburg entry inh inconclusive (no result: VACV mCherry inh, VACV Venus inh)
COc1cc2nc(N3CCCCC3)nc(NC3CCN(Cc4ccccc4)CC3)c2cc1OC	none (no result: Lassa entry inh, HCV inhibitor, Marburg entry inh, HCMV antiviral)
CCOc1ccccc1N(CC(=O)Nc1ccccc1F)S(=O)(=O)c1ccccc1	HCV inhibitor inconclusive, HCMV antiviral -104 (no result: Lassa entry inh, Marburg entry inh, VACV mCherry inh, VACV Venus inh)
Cc1ccc(-c2nnn(CC(=O)N(CC(=O)NC3CCCCC3)c3ccc(F)c(Cl)c3)n2)o1	Lassa entry inh 13µM, HCV inhibitor inconclusive, Marburg entry inh inconclusive
CCN(CC)CCn1c(=N)n(CC(=O)c2ccc(Br)s2)c2ccccc21	Lassa entry inh inconclusive, Marburg entry inh 7.1µM, VACV mCherry inh inconclusive, HCMV antiviral -97

Screening data as filed in PubChem.
